Measured values from the supplement of paper PMC10849652.
About 8,800 targets were measured; listed, in parts, are those with a hit and a random draw of the rest. About 0.5% of all pairs of compound and target were hits.

Each target was assayed with CC(C)(C)Cn1c(N)nc2ccc(-c3[nH]c(C(C)(C)C)nc3-c3ccc(F)cc3)nc21 [ralimetinib] (assay: log2 fold change, soluble protein after heating vs DMSO (PISA); higher = thermal stabilisation; K562 lysate, 10 uM; active = over 0.2 and 3.5 SD of the protein, either way, in both replicates (recomputed)).
In short: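 Quantification was by TMTpro 16plex LC-MS/MS with equalised channel sums, applied to the supernatant after 21,000xg for 90 min. Samples were crude K562 extract at 1 mg/mL protein in PBS pH 7.4 with 1 mM MgCl2, treated with 10 μM compound for 30 min, heated for 3 min across 48°C-58°C, pooled and brought to 0.5% NP-40 at 4°C. Values are log-two fold changes in thermal stability relative to solvent controls, from duplicates.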

UniProt Q99797, sequence (Q99797 whole entry, looked up): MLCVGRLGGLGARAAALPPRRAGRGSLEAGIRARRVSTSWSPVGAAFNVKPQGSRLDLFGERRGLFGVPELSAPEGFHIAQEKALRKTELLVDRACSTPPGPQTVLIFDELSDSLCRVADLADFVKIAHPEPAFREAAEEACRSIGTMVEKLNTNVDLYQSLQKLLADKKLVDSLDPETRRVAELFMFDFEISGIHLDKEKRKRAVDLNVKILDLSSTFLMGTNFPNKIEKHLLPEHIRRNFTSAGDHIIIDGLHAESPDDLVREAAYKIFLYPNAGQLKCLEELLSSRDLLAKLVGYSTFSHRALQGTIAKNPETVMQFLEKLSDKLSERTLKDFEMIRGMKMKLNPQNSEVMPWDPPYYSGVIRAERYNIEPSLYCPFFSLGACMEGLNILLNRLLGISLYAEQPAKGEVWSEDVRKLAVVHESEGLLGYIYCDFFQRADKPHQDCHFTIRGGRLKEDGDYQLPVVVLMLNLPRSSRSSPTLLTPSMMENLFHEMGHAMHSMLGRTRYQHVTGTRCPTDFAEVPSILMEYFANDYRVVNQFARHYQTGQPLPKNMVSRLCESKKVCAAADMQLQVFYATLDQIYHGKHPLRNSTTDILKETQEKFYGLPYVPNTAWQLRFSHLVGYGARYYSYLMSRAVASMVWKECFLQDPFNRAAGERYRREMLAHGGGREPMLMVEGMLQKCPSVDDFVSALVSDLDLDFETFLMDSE
UniProt Q9BPX6, sequence (Q9BPX6 whole entry, looked up): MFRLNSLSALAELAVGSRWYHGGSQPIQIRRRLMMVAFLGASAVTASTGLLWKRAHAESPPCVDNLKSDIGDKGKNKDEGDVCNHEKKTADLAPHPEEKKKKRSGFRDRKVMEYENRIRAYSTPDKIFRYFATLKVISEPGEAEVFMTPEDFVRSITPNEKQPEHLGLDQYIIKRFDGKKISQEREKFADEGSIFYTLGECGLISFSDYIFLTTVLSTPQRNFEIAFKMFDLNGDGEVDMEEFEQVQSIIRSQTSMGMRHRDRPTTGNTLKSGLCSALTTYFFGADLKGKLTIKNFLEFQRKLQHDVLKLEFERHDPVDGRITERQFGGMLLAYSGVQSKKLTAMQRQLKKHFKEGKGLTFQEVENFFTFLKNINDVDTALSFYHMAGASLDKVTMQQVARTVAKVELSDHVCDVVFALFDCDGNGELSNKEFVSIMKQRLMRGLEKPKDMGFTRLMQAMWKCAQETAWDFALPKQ
UniProt Q9NWR8, sequence (Q9NWR8 whole entry, looked up): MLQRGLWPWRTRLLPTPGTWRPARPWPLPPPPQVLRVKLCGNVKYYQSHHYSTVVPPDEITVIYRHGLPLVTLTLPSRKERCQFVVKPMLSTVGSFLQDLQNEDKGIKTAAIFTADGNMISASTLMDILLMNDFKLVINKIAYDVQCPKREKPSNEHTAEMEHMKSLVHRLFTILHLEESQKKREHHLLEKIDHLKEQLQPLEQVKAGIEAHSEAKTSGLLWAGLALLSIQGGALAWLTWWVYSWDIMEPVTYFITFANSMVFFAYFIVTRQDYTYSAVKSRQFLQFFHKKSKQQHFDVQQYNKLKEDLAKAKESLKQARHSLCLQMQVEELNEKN
UniProt Q15013, sequence (Q15013 whole entry, looked up): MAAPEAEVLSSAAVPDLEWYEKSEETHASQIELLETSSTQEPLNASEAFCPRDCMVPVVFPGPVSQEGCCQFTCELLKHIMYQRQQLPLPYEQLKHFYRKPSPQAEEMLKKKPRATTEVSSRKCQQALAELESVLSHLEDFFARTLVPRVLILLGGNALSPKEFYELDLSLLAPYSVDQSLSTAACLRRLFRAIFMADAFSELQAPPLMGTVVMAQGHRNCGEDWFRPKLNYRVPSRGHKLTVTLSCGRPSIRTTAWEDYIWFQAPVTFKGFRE
UniProt Q93074, sequence (Q93074 whole entry, looked up): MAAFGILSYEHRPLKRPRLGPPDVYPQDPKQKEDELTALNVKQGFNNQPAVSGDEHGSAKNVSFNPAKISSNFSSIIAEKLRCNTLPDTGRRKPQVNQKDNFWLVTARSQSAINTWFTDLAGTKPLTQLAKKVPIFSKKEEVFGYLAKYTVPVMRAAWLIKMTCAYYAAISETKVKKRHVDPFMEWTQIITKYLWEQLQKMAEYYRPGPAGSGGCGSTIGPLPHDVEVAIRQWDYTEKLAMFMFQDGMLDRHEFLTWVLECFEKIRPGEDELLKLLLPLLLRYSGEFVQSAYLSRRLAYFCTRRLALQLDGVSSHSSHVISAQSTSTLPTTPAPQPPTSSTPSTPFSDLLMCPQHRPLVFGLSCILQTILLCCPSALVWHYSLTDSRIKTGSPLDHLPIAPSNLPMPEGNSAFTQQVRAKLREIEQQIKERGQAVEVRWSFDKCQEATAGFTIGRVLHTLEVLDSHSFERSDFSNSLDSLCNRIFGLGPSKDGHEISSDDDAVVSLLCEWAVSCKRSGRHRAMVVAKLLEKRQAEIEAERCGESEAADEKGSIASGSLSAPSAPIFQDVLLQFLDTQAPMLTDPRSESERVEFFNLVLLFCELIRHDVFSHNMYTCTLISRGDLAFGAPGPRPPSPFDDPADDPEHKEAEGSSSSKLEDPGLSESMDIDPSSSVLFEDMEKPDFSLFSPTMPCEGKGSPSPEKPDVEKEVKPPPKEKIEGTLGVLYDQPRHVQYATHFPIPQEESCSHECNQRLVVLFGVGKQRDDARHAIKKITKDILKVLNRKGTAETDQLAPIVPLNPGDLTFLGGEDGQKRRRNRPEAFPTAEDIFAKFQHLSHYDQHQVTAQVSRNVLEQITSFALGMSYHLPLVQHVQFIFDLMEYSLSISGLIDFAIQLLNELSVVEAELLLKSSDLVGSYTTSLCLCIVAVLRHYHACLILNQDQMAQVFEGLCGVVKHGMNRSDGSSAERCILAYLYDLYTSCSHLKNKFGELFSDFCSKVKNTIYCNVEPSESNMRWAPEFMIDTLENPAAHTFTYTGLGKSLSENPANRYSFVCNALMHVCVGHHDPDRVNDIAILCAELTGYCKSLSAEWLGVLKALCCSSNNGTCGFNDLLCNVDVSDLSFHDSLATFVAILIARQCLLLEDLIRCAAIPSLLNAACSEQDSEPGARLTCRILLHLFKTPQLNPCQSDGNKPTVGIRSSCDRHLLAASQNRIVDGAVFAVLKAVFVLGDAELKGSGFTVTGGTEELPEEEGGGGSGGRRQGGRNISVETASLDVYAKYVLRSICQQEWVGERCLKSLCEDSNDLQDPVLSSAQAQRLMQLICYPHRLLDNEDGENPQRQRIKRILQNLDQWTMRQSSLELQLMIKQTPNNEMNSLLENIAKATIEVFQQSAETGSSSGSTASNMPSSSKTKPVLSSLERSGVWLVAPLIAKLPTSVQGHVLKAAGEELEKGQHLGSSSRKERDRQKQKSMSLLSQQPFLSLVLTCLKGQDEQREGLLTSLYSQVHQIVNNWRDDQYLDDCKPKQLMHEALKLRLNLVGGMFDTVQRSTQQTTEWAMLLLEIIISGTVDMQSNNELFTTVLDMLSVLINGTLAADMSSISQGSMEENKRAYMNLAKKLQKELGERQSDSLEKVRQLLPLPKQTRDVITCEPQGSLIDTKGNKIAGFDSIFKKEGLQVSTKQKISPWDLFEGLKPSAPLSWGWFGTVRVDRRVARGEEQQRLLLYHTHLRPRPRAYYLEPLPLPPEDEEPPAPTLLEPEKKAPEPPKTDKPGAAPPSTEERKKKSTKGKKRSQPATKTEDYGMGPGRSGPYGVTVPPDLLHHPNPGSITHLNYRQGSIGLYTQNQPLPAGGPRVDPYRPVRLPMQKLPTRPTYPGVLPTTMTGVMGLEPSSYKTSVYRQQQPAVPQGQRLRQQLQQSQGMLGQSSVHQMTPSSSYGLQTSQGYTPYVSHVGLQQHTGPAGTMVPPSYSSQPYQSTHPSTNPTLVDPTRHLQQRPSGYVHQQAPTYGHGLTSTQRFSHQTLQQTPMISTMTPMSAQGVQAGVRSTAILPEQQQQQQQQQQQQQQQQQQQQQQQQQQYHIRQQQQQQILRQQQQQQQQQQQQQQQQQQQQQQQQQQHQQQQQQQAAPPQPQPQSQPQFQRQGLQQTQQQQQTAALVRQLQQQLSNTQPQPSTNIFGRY
UniProt Q96RQ3, sequence (Q96RQ3 whole entry, looked up): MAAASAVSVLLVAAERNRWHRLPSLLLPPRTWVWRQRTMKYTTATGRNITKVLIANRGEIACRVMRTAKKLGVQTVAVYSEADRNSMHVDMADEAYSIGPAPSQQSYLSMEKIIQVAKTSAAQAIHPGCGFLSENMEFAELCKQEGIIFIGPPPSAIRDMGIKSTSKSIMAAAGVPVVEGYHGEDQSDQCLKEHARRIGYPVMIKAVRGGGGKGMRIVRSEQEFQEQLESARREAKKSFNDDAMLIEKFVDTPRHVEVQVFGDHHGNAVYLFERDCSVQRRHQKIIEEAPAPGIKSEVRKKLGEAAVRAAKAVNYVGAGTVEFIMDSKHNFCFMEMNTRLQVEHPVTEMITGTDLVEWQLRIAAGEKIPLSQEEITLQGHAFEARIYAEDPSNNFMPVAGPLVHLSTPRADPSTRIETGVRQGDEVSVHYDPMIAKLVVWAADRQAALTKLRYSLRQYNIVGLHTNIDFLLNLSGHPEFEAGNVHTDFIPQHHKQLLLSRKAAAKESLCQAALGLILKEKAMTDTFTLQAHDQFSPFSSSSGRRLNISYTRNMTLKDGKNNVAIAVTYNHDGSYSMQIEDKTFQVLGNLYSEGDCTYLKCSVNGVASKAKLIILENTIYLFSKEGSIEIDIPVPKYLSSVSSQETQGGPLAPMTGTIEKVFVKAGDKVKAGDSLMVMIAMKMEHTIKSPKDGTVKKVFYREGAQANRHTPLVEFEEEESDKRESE

Row | Target | log2 fold change
1 | MARK2 (UniProt E9PC69) | 0.014 (inactive)
2 | MICU1 isoform 3 (UniProt Q9BPX6) | 0.023 (inactive)
3 | MED12 isoform 2 (UniProt Q93074) | 0.022 (inactive)
4 | LYAR (UniProt Q9NX58) | -0.011 (inactive)
5 | MLH1 (UniProt P40692) | 0.02 (inactive)
6 | MIPEP (UniProt Q99797) | 0.027 (inactive)
7 | MAD2L1BP isoform 3 (UniProt Q15013) | 0.038 (inactive)
8 | LIG4 (UniProt P49917) | -0.001 (inactive)
9 | MCUB (UniProt Q9NWR8) | 0.054 (inactive)
10 | MOCS1 isoform 8 (UniProt Q9NZB8) | -0.066 (inactive)
11 | MAP3K4 (UniProt Q9Y6R4) | 0 (inactive)
12 | MAPKAPK2 (UniProt P49137) | -0.011 (inactive)
13 | MAPK9 (UniProt P45984) | 0.366 (active)
14 | MCMBP isoform 2 (UniProt Q9BTE3) | -0.138 (inactive)
15 | MRPL15 (UniProt Q9P015) | -0.024 (inactive)
16 | MRPL10 isoform 2 (UniProt Q7Z7H8) | 0.047 (inactive)
17 | MORC3 (UniProt Q14149) | 0.021 (inactive)
18 | LRRC40 (UniProt Q9H9A6) | 0.019 (inactive)
19 | LARP4B (UniProt Q92615) | 0.055 (inactive)
20 | MAP1S (UniProt Q66K74) | 0.004 (inactive)
21 | LTN1 isoform 3 (UniProt O94822) | 0.016 (inactive)
22 | MCCC1 (UniProt Q96RQ3) | 0.022 (inactive)
